# Shown are actives, neighbours in structure and some others; about 2.4% of the full set was active somewhere.
# TNF death inh: TNF-alpha cell death inhibition in Jurkat FADD-/- cells | Jurkat FADD-/- TNF necroptosis rescue, ATP luminescence, 24 h; 0 = TNF only, 100 = no-TNF cells | activation (protection from cell death), % at 10 µM | actives 0.068% (n = 220,000) | AID 463075;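 active = activation, meaning protection from cell death, of at least 50% relative to plate controls; inactive = activation below 50%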;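 note: necroptosis triggered by 40 ng/mL TNF-alpha added together with compound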
# Mcl1 Bid PPI: disrupts binding of human Mcl-1 to Bid peptide; Q07820; TR-FRET Mcl-1/Bid-Dy647 peptide binding, 1536-well; inhibition, % at 21.7 µM; actives 0.97% (n = 220,000); AID 1021;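 active = compounds that cut the binding signal by more than half at the single screening dose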;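 note: His-tagged Mcl-1 with europium anti-His antibody binding Bid BH3 peptide; 0% = Mcl-1 plus peptide wells and 100% = peptide-only wells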
# Target sequence (Q07820 whole entry, looked up): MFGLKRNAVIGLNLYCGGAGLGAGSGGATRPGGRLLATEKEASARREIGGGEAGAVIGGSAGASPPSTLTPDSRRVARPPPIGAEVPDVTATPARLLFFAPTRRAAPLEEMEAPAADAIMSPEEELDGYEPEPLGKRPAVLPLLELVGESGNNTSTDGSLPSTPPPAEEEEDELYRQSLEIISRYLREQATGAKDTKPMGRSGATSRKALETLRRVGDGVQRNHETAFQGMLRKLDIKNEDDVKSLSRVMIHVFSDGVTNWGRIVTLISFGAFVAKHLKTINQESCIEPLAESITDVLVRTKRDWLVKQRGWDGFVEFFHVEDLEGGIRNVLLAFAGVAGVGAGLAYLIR
# L929 necroptosis: L929 zVAD cell death inhibition; L929 zVAD necroptosis rescue, ATP luminescence, 24 h; with zVAD 60 µM; viability rescue, % at 10 µM; actives 0.38% (n = 220,000); AID 1377;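 active = activation, scaled between plate controls, above about 75%, limit read from the data; inactive = activation under that limit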;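 note: 0% = zVAD with DMSO and 100% = DMSO alone without zVAD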
# MCL1 BIM primary: MCL1-BIM-BH3 interaction inhibition (human); GST-MCL1 / FITC-Bim-BH3 fluorescence polarization; inhibition, % at 10.9 µM; actives 0.68% (n = 320,000); AID 2057;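 active = inhibition above the mean inhibition of all tested compounds plus 3 SD, set per campaign, cut at about 40% in these data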;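 note: 0% = DMSO wells and 100% = unlabeled Bim-BH3 peptide control; higher means more loss of mP so more displacement of Bim peptide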
# Mcl1 Noxa PPI: Mcl-1/Noxa interaction inhibition; Q07820; TR-FRET Mcl-1/Noxa peptide binding, 2 h; inhibition, % at 21.7 µM; actives 1.5% (n = 220,000);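 active = compounds that cut the protein-peptide binding signal by more than 50% relative to plate controls in a single-dose test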;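 note: His-tagged Mcl-1 with rhodamine Noxa BH3 peptide and terbium anti-His antibody; 0% = Mcl-1 plus Noxa peptide wells and 100% = peptide-only wells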
# Mcl-1 Bim block: human Bim-Mcl-1 interaction inhibition | Bead-based flow cytometry, Bim peptide-Mcl-1 binding | Q07820 | inhibition, % at 10 µM | AID 1009 | actives 0.1% (n = 190,000); in the data active = inhibition above about 40%;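 note: 0% = no compound tracer wells and 100% = peptide blocker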
# Numbers without * were called inactive; x = not tested or not shown.
SMILES,TNF death inh,Mcl1 Bid PPI,L929 necroptosis,MCL1 BIM primary,Mcl1 Noxa PPI,Mcl-1 Bim block
COCCCNC(=O)c1c(N)n(-c2cccc(S(N)(=O)=O)c2)c2nc3ccccc3nc12,-3,1,-1,-7,18,0
COc1ccc(C(=O)Nc2ccc(S(=O)(=O)Nc3cc(C)nc(C)n3)cc2)c(OC)c1,-5,-15,0,-9,63*,-4
CC(C)(C)NC(=O)c1sccc1C(=O)O,0,90*,1,0,54*,0
Cc1c2c(=O)n(-c3nc4ccccc4s3)nc-2cc(O)n1Cc1ccccc1,-1,-99,1,x,73*,x
CC1(C)Cc2c(c(-c3ccco3)nc3sc4c(NCCN5CCOCC5)ncnc4c23)CO1,-9,-6,2,-2,63*,-2
Cc1ccc(-c2cc(C(=O)OCC(=O)N(C)C3CCS(=O)(=O)C3)c3ccccc3n2)o1 (stereo not given),-3,-61,1,22,78*,1
O=C(N/N=C/C=C/c1ccc([N+](=O)[O-])cc1)c1cccs1,-1,76*,0,13,62*,3
N=c1n(Cc2ccccc2)c2ccccc2n1CC(O)COc1ccccc1 (stereo not given),-4,64*,6,-2,19,1
c1cc2c(cc1NC1CCCCCC1)OCO2,x,x,x,47*,x,x
COc1cccc(OC)c1OCCCCCCN1CCN(C)CC1,x,x,x,4,x,x
O=C1COc2ccc(S(=O)(=O)N3CCC(C(=O)NCc4ccc(F)cc4)CC3)cc2N1,x,x,x,13,x,x
O=C(NCCc1c[nH]c2ccccc12)C(=O)NCC1OCCCN1S(=O)(=O)c1cccs1 (stereo not given),1,-37,-2,-1,15,-1
Cc1cc(NC(=O)C2CC(=O)N(c3ccccc3Cl)C2)no1 (stereo not given),x,x,x,-4,x,x
O=C(Nc1ccc2nc3n(c(=O)c2c1)CCCCC3)C(=O)N1CCN(c2ccccc2)CC1,x,x,x,-4,x,x
Cc1ccc(S(=O)(=O)c2cc3c(=O)n4ccccc4nc3n(C3CCCCC3)c2=N)cc1,x,x,x,1,x,x
Cc1cc(NC(=O)CCC(=O)N(CC(=O)NC2CCCC2)c2ccc(Cl)cc2)no1,x,x,x,2,x,x
CC(=O)/C(=N\Nc1ccccc1)Sc1cccc2cccnc12,0,-10,0,6,69*,-4
Oc1ccc(N=Cc2ccc(O)c(O)c2)cc1,-11,-13,0,28,67*,9
CC(=O)N(C)c1ccc(NC(=O)Nc2ccccc2C)cc1,-3,-33,6,8,-2,2
COc1ccc(NS(=O)(=O)c2ccc(O)c(NC(=O)c3cc4c(C)nn(-c5ccc(F)cc5)c4s3)c2)cc1,4,7,1,-2,65*,2
CSc1nc(C)cc(OCC(=O)n2nc(C)cc2C)n1,-2,99*,0,-1,9,1
CCCCCOc1ccc(C(=O)Nc2ccc(S(=O)(=O)Nc3cc(C)on3)cc2)cc1,x,x,x,4,x,x
O=c1oc2ccccc2n1CCn1c2ccccc2c2nc3ccccc3nc21,-2,90*,0,-5,-34,12
COc1ccc(CCNC(=O)C2(C)CCC(=O)N2CCC(C)C)cc1OC (stereo not given),-1,59*,0,2,3,-3
COc1ccc(CN=C2NN=C(c3ccc(Cl)cc3)CS2)cc1,3,-13,25,1,58*,-1
SMILES,TNF death inh,Mcl1 Bid PPI,L929 necroptosis,MCL1 BIM primary,Mcl1 Noxa PPI,Mcl-1 Bim block
COc1ccc2o/c(=N\O)c(C(=O)Nc3ccccc3OC)cc2c1,-4,14,0,-74,60*,-7
CCOc1ccc(C(=O)NNC(=O)c2cc(S(=O)(=O)N3CCOCC3)ccc2Cl)cc1,x,x,x,-1,x,x
Cc1ccc2cccc(Oc3ncnc4scc(-c5ccc(Cl)cc5)c34)c2n1,0,99*,0,2,31,-8
COCCCNCCOCCOc1ccccc1-c1ccccc1,3,3,0,-4,20,1
O=C1NC(=Nc2ccc(O)cc2)S/C1=C/c1ccco1,-3,-4,48,14,47,0
O=C(COc1ccc(Cl)cc1)Nc1ccccc1C(=O)NCc1cccnc1,x,x,x,2,x,x
Cc1ccc(NC2=Nc3ccccc3N3C2=Nc2c(c(C)nn2-c2ccccc2)C3c2ccc(O)c(O)c2)cc1 (stereo not given),-10,2,0,x,18,7
CCOC(=O)c1ccccc1NC(=O)COC(=O)CCC1CCCC1,x,x,x,-1,x,x
Cc1cccc(C(=O)N2CCc3cc(-c4nc(NC(=O)CN5CCCC5)sc4C)ccc32)c1,x,x,x,5,x,x
COc1cccc(NC(=O)CN(C)C(=O)c2ccccc2-c2nc3ccccc3s2)c1,x,x,x,0,x,x
CCc1ccc(-c2c(C)sc(NC(C)=O)c2C(N)=O)cc1,-15,-45,78*,-6,7,-1
Oc1ccc(C2=NNC(=NCc3ccc4c(c3)OCO4)SC2)c(O)c1,-2,-25,-1,9,39,-4
O=C(/C=C/c1ccco1)NC(=S)Nc1ccc(O)c(-c2nc3ccccc3s2)c1,1,59*,1,15,52*,-6
O=C(O)c1cccc(N2C(=O)/C(=C/c3ccc([N+](=O)[O-])cc3)C=C2c2ccccc2)c1,-1,-3,1,-22,53*,-5
O=C(CNC(=O)C(c1ccccc1)c1ccccc1)N/N=C\c1ccc(C(=O)O)cc1,x,x,x,0,x,x
CCCc1ccc(/C=C2\C(=O)c3ccccc3C(O)=C2C(=O)OCC)cc1,-25,40,0,28,88*,-5
O=C(/C=C/c1ccc(Cl)cc1Cl)c1ccc[nH]1,0,-8,0,7,17,0
O=C(CCc1nnc2ccc(N3CCC4(CC3)OCCO4)nn12)N1CCCCC1,x,x,x,6,x,x
CCN(c1ccc(NC(=O)CCNC(=O)c2ccco2)cc1)C(C)C,1,-60,2,22,75*,-5
COc1ccc(OC)c(NC(=S)N(CCc2c(C)[nH]c3ccc(C)cc23)Cc2cccs2)c1,3,85*,x,4,13,0
C#CCOCCOCCOCCNc1nc(N2CCN(C(=O)[C@H]([C@@H](C)CC)n3cc([C@@H](N)CO)nn3)CC2)nc(N2CCN(C(=O)[C@H]([C@@H](C)CC)n3cc([C@@H](N)CO)nn3)CC2)n1,1,-38,1,x,11,x
Cc1cc(C)c2nc(N3CCCN(C(=O)c4ccco4)CC3)c(C#N)cc2c1,-8,55*,0,22,73*,1
N=c1c(C(=O)NCc2ccco2)cc2c(=O)n3ccccc3nc2n1Cc1ccccc1,-6,-4,-1,48*,46,-1

# Bioassay records as filed in PubChem.
